Screening data (PubChem)
TDP1 cell CPT – qHTS for Inhibitors of human tyrosyl-DNA phosphodiesterase 1 (TDP1): qHTS in cells in presence of CPT | chicken DT40 Tdp1-/-;hTDP1 cells + 20 nM CPT, ATP luminescence, 48 h | actives 12% (n = 420,000) | Potency, µM (highest dose often 46.2 µM), for the others: top-dose activity change, negative = growth inhibition, actives largely listed as inhibitors; note: potency is the fitted concentration of half-maximal effect; nearly all actives have a fitted effect of over 55% in size
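Cell growth measured by CellTiter-Glo luminescence after a minimum 48 h, 37 C compound exposure with 20 nM CPT in Tdp1-knockout DT40 cells stably expressing hTDP1, seeded 400/well; qHTS titration format.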
IL1B secr inh – qHTS for Inhibitors of Inflammasome Signaling: IL-1-beta AlphaLISA Primary Screen; activity change, % at 57.5 µM; THP-1 LPS/ATP IL-1B secretion, AlphaLISA, 16 h; hits give low values; actives 4.7% (n = 360,000); in the data active = activity change below about -50%; inconclusive = mostly about -30% to -49%
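THP-1 cells pretreated 1 hr with compounds (up to 57.5 uM final), then stimulated with LPS (250 ng/mL final) plus ATP (1.25 mM final); secreted IL-1B measured by AlphaLISA after 16 hr, decreased signal indicating inhibition.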
HT1080-NT tox – qHTS for induction of synthetic lethality in tumor cells producing 2HG: qHTS for the HT-1080-NT fibrosarcoma cell line. actives 1.6% (n = 360,000). AID 686970, 2013. Potency, µM (highest dose often 46.1 µM), without a hit: at the highest dose activity, negative = less viability, hits mostly cytotoxic. HT-1080-NT fibrosarcoma viability, CellTiter-Glo ATP luminescence, 48 h;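 note: NT is the 2HG producing partner of a matched IDH1 knockdown line; potency is the fitted concentration of half-maximal effect; 0% = DMSO-treated cells and -100% = media-only wells without cells; nearly all actives have a fitted effect of over 55% in size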
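Viability of the 2HG-overproducing fibrosarcoma line after 48 hours of compound exposure at 37 degrees C was determined by luminescence with CellTiter-Glo, and concentration-effect curves were then fitted and categorized.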
TDP1 cell noCPT – qHTS for Inhibitors of human tyrosyl-DNA phosphodiesterase 1 (TDP1): qHTS in cells in absence of CPT | actives 15% (n = 420,000) | DT40 Tdp1-/- hTDP1 cells, no CPT, ATP luminescence, 48 h | Potency, µM (top dose mostly 46.2 µM), for inactives: at the highest dose activity change, negative = growth inhibition, actives largely listed as inhibitors; note: potency is the fitted concentration of half-maximal effect; nearly all actives have a fitted effect of over 55% in size
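Seeded 400 DT40-hTDP1 cells/well (vehicle DMSO, no 20 nM CPT); pinned compounds; ≥48 hr at 37 °C; CellTiter-Glo luminescence as viability measure.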
HT1080 IDH1KD tx – qHTS for induction of synthetic lethality in tumor cells producing 2HG: qHTS for the HT-1080-IDH1KD cell line; AID 686971, 2013; HT-1080 IDH1 knockdown viability, ATP luminescence, 48 h; actives 2% (n = 360,000); Potency, µM (doses to about 46.1 µM), for inactives: at the top dose activity, negative = toxicity, most hits filed as cytotoxic;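 note: potency is the fitted concentration of half-maximal effect; 0% = DMSO wells and -100% = cell-free medium wells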
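HT-1080-IDH1KD cells (IDH1 knocked down), 750/well in RPMI with 5% FBS, treated with compound 48 h at 37 degrees C. Viability by CellTiter-Glo luminescence, normalised to DMSO and no-cell wells; concentration-response curves classed.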
Starred values were filed as active, the others as inactive; ? = inconclusive; · = no result given; [ ] = dose if it differs, or a comment. Most compounds without a hit are left out; they make up all but 19% or so of the library. Unless noted, calls come from the whole dose curve; as a rule, active = well fitted curve in the direction sought with a large enough effect; inconclusive = small, poorly fitted or top-dose-only effect, or another doubt; inactive = no such curve, though single readings can be large; an effect the other way counts as inactive or inconclusive. Unless noted, % is set by controls: 0 for no effect and ±100 for the full control effect.

SMILES | TDP1 cell CPT | IL1B secr inh | HT1080-NT tox | TDP1 cell noCPT | HT1080 IDH1KD tx
CCCCc1c(-c2cccc(Cl)c2)ncn1CCc1ccccc1OC | 8.2µM* | -57.8* | ? | 8.2µM* | ?
COc1cccc(CN2CCNC(=O)C2CC(=O)N(C)C2CCOCC2)c1 (stereo unspecified) | -1.4% | 0.0 | 7.6% | 4.1% | 13.0%
Cc1ccc(S(=O)(=O)CCC(=O)c2ccc(F)cc2)cc1 | 4.11µM* | -60.6* | ? | 2.59µM* | ?
O=C(NC(=S)Nc1ccc(N2CCCCC2)c(Cl)c1)c1ccc2c(c1)OCCO2 | 16.4µM* | -7.4 | 11.6µM* | 20.6µM* | 18.4µM*
CCCCN(C(=O)C(C)Oc1cccc(Cl)c1)c1c(N)n(CCC)c(=O)[nH]c1=O (stereo unspecified) | 16.7% | 18.8 | -0.3% | 12.2% | 2.3%
COc1ccc(Cl)cc1N(C(=O)c1ccco1)C(C(=O)NC1CCCC1)c1ccncc1 (stereo unspecified) | -10.4% | -13.4 | ? | ? | 16.1%
CCN(C(=O)CSc1nc2ccccc2c(=O)n1-c1cccc(C)c1)C1CCS(=O)(=O)C1 (stereo unspecified) | 16.4µM* | -23.3 | 4.9% | ? | 11.1%
O=C(O)Cn1cc(/C=C/[N+](=O)[O-])c2ccccc21 | -0.6% | -11.4 | -1.0% | -9.3% | 1.2%
O=C(NC1CC2CCCC(C1)N2C(=O)Nc1ccc(F)cc1)c1ccccc1 (stereo unspecified) | 3.9% | -2.9 | 1.1% | -2.2% | -2.0%
CCN(c1ccc(OC)cc1)S(=O)(=O)c1nnc(NC(=O)c2ccccc2C)s1 | ? | · | · | -28.0% | ·
O=C(CN1C(=O)NC2(CCCCC2)C1=O)Nc1cccc(Cl)c1Cl | -23.4% | 5.0 | -0.6% | ? | -9.9%
O=C(Cn1c(=O)n(CCc2c[nH]c3ccccc23)c(=O)c2cccnc21)Nc1ccccc1F | 14.6µM* | -7.0 | 2.8% | 23.1µM* | -0.5%
CC(C)N1CCC(NC(=O)Nc2ccc3c(c2)OCO3)CC1 | 5.6% | 1.4 | 16.0% | 7.1% | 2.4%
CCC(=O)Nc1ccc(CC)cc1-c1nc2ccccc2n(CC(=O)Nc2cccc(OC)c2)c1=O | ? | · | · | -25.3% | ·
N#CCCn1cc(C=O)c(-c2cccs2)n1 | ? | 78.3 | -0.9% | ? | -16.5%
COc1cc([N+](=O)[O-])cc(/C=N/NC(=O)c2cc(-c3ccccc3)nc3ccccc23)c1O | 20.6µM* | 55.8 | ? | 23.1µM* | ?
COc1c(C)cc(S(=O)(=O)Nc2cccc(-c3ccc(N4CCOCC4)nn3)c2)c(C)c1C | 23.1µM* | · | · | ? | ·
c1ccc(CSC2=NNC(c3ccccn3)S2)cc1 (stereo unspecified) | 0.0058µM* | 85.4 | ? | 0.164µM* | ?
CN(C)c1cccc(CNC(=O)c2csc([C@H]3C[C@H](O)[C@@H](CO)O3)n2)c1 | -1.2% | -6.5 | 11.4% | 5.4% | 2.8%
Cc1cccc(NC(=O)CSc2ncc(-c3ccc(Br)cc3)[nH]2)c1 | 23.1µM* | · | · | ? | ·
Cc1cccc(-n2c(C)nnc2SCC(=O)NC(C)c2ccco2)c1 (stereo unspecified) | -19.2% | · | · | -13.9% | ·
COc1ccc(-c2ccc(C(=O)Nc3ccc4c(c3)OCO4)c3occc23)c(C)c1 | ? | ? | -12.9% | ? | -24.4%
Cc1nc2c3cc(Cl)ccc3n(CCN3CCOCC3)c2s1 | ? | -23.4 | 23.1µM* | 14.6µM* | 20.6µM*
CC1=C(C(=O)N(C)C)CC(CC(=O)NC(c2ccccc2)c2ccccc2)C(=O)N1Cc1ccccc1 (stereo unspecified) | -0.8% | -22.4 | -0.1% | -22.3% | -3.2%
O=C(Nc1cccnc1)c1cnn2c(C(F)F)cc(C3CC3)nc12 | 14.6µM* | -15.5 | -13.6% | 5.17µM* | -9.9%
SMILES | TDP1 cell CPT | IL1B secr inh | HT1080-NT tox | TDP1 cell noCPT | HT1080 IDH1KD tx
CCCCN(C)CCNC(=S)Nc1ccc2nc(N3CCN(CC)CC3)cc(C)c2c1 | ? | -63.1* | 18.4µM* | ? | 29.1µM*
CC(=O)Nc1cc(-c2ccc(S(C)(=O)=O)cc2)cn2c(-c3ccc(F)c(Cl)c3)cnc12 | 18.4µM* | ? | -22.5% | 16.4µM* | -26.0%
CC(NC(=O)CNC(=S)N(Cc1cccs1)C1CCCC1)c1ccccc1 (stereo unspecified) | ? | -23.8 | -8.1% | 16.4µM* | -9.2%
O=C(N/N=C/C(Br)=C/c1ccccc1)C(O)c1ccccc1 (stereo unspecified) | 5.8µM* | -20.4 | ? | 8.2µM* | -15.3%
Cc1ccc(CC(=O)Nc2ccccc2-c2ccccc2)cc1C | ? | 7.4 | 11.9% | ? | 15.0%
COc1ccc(C(=O)Nc2cc(OC)c(NC(=O)Nc3ccccc3)cc2OC)cc1 | ? | -14.2 | ? | 18.4µM* | ?
O=C1NCCCC1C(=O)N/N=C/c1cc([N+](=O)[O-])ccc1O (stereo unspecified) | -21.6% | 83.6 | -15.4% | ? | -17.7%
Cc1ccc(N/N=C/c2cccnc2)cc1 | -11.4% | -23.3 | ? | -6.9% | 8.2µM*
CCn1c(NCc2ccco2)nc2c1c(=O)n(C)c(=O)n2C | ? | -4.0 | -0.9% | 11.6µM* | 4.4%
Cc1ccccc1OCCSc1nc2ccc(NC(=O)c3cccs3)cc2s1 | 23.1µM* | · | · | 18.4µM* | ·
Cc1cc2n(n1)C(c1ccccc1)CC(c1ccc(Br)cc1)=N2 (stereo unspecified) | 16.4µM* | ? | -0.9% | ? | -3.9%
O=C(Nc1nnc(N2CCCCCC2)s1)Nc1ccccc1C(F)(F)F | -4.6% | · | · | -29.8% | ·
CC(=O)C(C(c1ccccc1)N1CCOCC1)N1CCOCC1 (stereo unspecified) | ? | -2.9 | -3.6% | 18.4µM* | 0.9%
CN=C(C)/C(C(=O)OC)=C(/O)c1ccc(Cl)cc1Cl | -17.2% | 15.4 | 5.2% | ? | 10.2%
CC(C)COC(=O)N1CCCCC1c1cc(C(=O)NC(C)C)no1 (stereo unspecified) | ? | -14.2 | 18.4% | -21.0% | 6.9%
CNC(=O)CCc1nc(-c2ccc(C(C)(C)C)cc2)no1 | ? | 0.0 | 1.1% | 13µM* | 4.6%
C=CCn1c(SCC(=O)c2ccc(O)c(O)c2)nnc1-c1cccnc1 | -15.6% | 27.9 | -3.8% | 7.3% | -12.9%
O=C(NCC1Cc2cccc(-c3ncccn3)c2O1)C1CCCO1 (stereo unspecified) | -4.3%[9.04 µM] | · | · | -21.1% | ·
Cc1ccccc1N1CC(O)(c2ccccc2)[N+]2=C1SCC2 (stereo unspecified) | ? | 17.1 | 1.4% | ? | 0.0%
Cc1cc(Nc2ccccc2)n(CCOC(=O)COc2ccccc2)n1 | 3.4% | 27.4 | 7.7% | -16.6% | 9.6%
